The campaign covered roughly 650,000 compounds. About 5,900 (0.91%) were called active. Cut-off read from the data, not from the text of the source: active = inhibition above about 50%; inactive = the rest. For the sample, actives were picked, then their nearest neighbours and some compounds at random.
What follows are molecules tested against Microphthalmia-associated transcription factor (Homo sapiens) (UniProt O75030) (assay: MITF inhibitors, primary screen, biochemical, AlphaScreen, human (AID 1259374;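 note: 0% = vehicle wells with protein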)). Details: AlphaScreen MITF homodimerization, bead proximity signal; at 2.6 µM; stronger effect = higher value.
Sequence of Microphthalmia-associated transcription factor (Homo sapiens) (O75030 whole entry, looked up): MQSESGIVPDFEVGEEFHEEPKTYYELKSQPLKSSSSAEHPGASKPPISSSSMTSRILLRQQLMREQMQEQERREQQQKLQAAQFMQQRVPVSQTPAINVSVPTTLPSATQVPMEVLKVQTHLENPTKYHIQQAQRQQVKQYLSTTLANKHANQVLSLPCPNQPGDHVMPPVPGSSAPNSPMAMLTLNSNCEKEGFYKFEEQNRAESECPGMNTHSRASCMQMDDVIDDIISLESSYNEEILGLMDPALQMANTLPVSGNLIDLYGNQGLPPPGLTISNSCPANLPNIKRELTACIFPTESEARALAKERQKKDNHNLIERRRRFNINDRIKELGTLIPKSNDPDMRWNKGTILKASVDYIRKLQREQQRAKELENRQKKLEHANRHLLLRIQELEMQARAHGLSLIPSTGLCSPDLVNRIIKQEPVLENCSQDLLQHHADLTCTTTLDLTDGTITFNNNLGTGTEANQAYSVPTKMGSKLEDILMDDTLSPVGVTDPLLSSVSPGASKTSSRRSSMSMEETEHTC

| SMILES | inhibition |
| --- | --- |
| Cc1cccc(NC(=O)C(c2ccccc2)N2CCOCC2)c1 (stereo not given) | 2.38% (inactive) |
| Cc1ccc(OCCN2CCNCC2)c(Cl)c1 | 36.1% (inactive) |
| Cc1ccccc1-n1c(=S)sc2c(=O)n(-c3ccccc3)c(SCc3cc(=O)n4cc(Cl)ccc4n3)nc21 | -24.2% (inactive) |
| O=c1c2c(nc(SCc3ccccc3)n1-c1ccccc1)-c1ccccc1CC21CCCC1 | 7.99% (inactive) |
| C/C(N)=C(/C#N)C(=O)COC(=O)c1c2c(nc3ccccc13)/C(=C/c1ccco1)CC2 | 81.7% (active) |
| COc1ccccc1/C=C1\SC(=S)N(CCC(=O)Nc2nc(C)cs2)C1=O | 13.4% (inactive) |
| COCCNCC(=O)Nc1cccc(C)c1C | -3.31% (inactive) |
| OCCOCCN1CCN(Cc2ccc(Cl)cc2)CC1 | 82.7% (active) |
| Cc1cncn(CC(=O)NCCOc2ccccc2)c1=O | -1.97% (inactive) |
| CCCCOc1ccc(OC(=O)c2ccc(-c3ccc(CC)cn3)cc2)cc1 | -0.56% (inactive) |
| O=C(c1cccc(Cl)c1)N1CCN(Cc2cccnc2)CC1 | 59.4% (active) |
| CCN(CC)CCN1CCN(c2ncc(-c3ccccc3)n3ccnc23)CC1 | 8.61% (inactive) |
| COc1ccc(CN2CCN(CCCc3ccccc3)C(CCO)C2)cc1O (stereo not given) | 7.3% (inactive) |
| CCOc1cccc(/C=N/NC(=S)NCCN2CCOCC2)c1O | 63.2% (active) |
| C=CCNC(=O)c1cc2cc(Cl)ccc2oc1=O | 12.4% (inactive) |
| CS(=O)(=O)N1CCN(Cc2cccc(Cl)c2)CC1 | 70.2% (active) |
| CC(=O)Nc1ccc(Oc2cc(NC(=O)c3cccc(F)c3)cc([N+](=O)[O-])c2)cc1 | 9% (inactive) |
| CN(C)CCN(C)Cc1c(F)cccc1Cl | 49.6% (inactive) |
| COc1ccc(/C=C2/C(=O)NC(=O)N(c3ccccc3C)C2=O)cc1OC | 1.35% (inactive) |
| O=C(CN1CCN(C(=O)Nc2c(F)cccc2F)CC1)c1ccco1 | 39.7% (inactive) |
| COc1c(S(=O)(=O)N2CCN(Cc3ccccc3)CC2)ccc(Cl)c1Cl | -5.29% (inactive) |
| COc1cccc(CN2CCC(C(=O)NCCc3ccccc3)CC2)c1 | 54.9% (active) |
| CCN(CC)C(=O)C(Cc1ccccc1)NCC(=O)Nc1ccc(C)cc1 (stereo not given) | 10.3% (inactive) |
| O=[N+]([O-])c1ccccc1S(=O)(=O)N1CCN(C2Cc3ccccc3C2)CC1 | 52.9% (active) |
| CC1CN(c2ccc(/C=C(\C#N)c3nc4ccccc4[nH]3)o2)CC(C)O1 (stereo not given) | -14.4% (inactive) |

| SMILES | inhibition |
| --- | --- |
| O=C(COc1ccc2c3c(c(=O)oc2c1)CCC3)Nc1cccc2ncccc12 | 2.18% (inactive) |
| Cc1ccc(/C=C2\SC(=S)N(C(C)C(=O)O)C2=O)o1 (stereo not given) | 69.4% (active) |
| Cc1ccc(C(NC(=O)Cc2ccccc2)c2ccc3cccnc3c2O)cc1 (stereo not given) | 3.27% (inactive) |
| CC(Oc1cccc(Cl)c1)C(=O)Nc1ccccc1C(=O)N1CCN(Cc2ccccc2)CC1 (stereo not given) | 4.29% (inactive) |
| C/C(=N/NC(=O)Cc1cccs1)c1ccc(Br)cc1 | 7.44% (inactive) |
| CN(CCC(=O)O)Cc1cccc(Cl)c1 | 69.7% (active) |
| c1ccc(C(Sc2nnc(COc3ccc(C4CCCCC4)cc3)n2-c2ccccc2)c2ccccc2)cc1 | 15.4% (inactive) |
| CC(C)CCN1CCNC(=O)C1CC(=O)N1CCCO1 (stereo not given) | 1.48% (inactive) |
| CCOc1ccccc1N1CCN(S(=O)(=O)c2ccc([N+](=O)[O-])cc2)CC1 | 6.79% (inactive) |
| Cc1cccc(CN2CCN(C3CCCCC3)CC2)c1 | 33.7% (inactive) |
| C[C@@H]1CN(Cc2nnnn2CC(=O)N2CCc3ccccc3C2)C[C@H](C)O1 | 12.1% (inactive) |
| CCOC(=O)c1cccc(NC(=O)COc2ccccc2Br)c1 | 8.75% (inactive) |
| COc1cc(C=O)ccc1OCCCN1CCCCC1 | 34.3% (inactive) |
| COC(=O)C1(C)NC(c2ccccc2OC)C2C(=O)N(c3ccccc3)C(=O)C21 (stereo not given) | 17.7% (inactive) |
| COc1ccc(OCCCC(=O)Nc2ccccc2)cc1 | 14.3% (inactive) |
| O=c1c2sc(=S)n(CCc3ccccc3)c2[nH]c(=S)n1Cc1ccco1 | -11.5% (inactive) |
| CCOC(=O)c1sc2nc(SCC(=O)N3CCCC3)n(Cc3ccc(C)cc3)c(=O)c2c1C | -3.14% (inactive) |
| Nc1cccc(-c2ccc(C(=O)Nc3ccc(N4CCOCC4)cc3)s2)c1 | 13.4% (inactive) |
| COc1ccc(-c2cc(C(=O)OCC(=O)/C(C#N)=C(\C)N)c3ccccc3n2)cc1 | 7.78% (inactive) |
| Cc1cc(N2CCOCC2)ccc1/C=C1\C(=O)NC(=S)N(c2ccccc2)C1=O | -14.9% (inactive) |
| N#Cc1ccc(OCC(=O)Nc2ccccc2Cl)cc1 | 12.2% (inactive) |
| Cc1nc2ccccc2n1CCc1noc(COc2ccccc2)n1 | 9.51% (inactive) |
| CCOC(=O)C1CCCN(Cc2ccc(F)cc2)C1 (stereo not given) | 12.6% (inactive) |
| CC(C(=O)O)N1C(=O)S/C(=C\c2ccccc2)C1=O (stereo not given) | 8.38% (inactive) |
| Cc1ccc(NC(=O)CN2CCN(c3ccccn3)CC2)cc1F | 8.15% (inactive) |

| SMILES | inhibition |
| --- | --- |
| Cc1nc(NCCCN2CCOCC2)cc(-c2ccccn2)n1 | 12.2% (inactive) |
| CSc1ccc(CCNC(=O)c2cc3ccccn3n2)cc1 | -9.21% (inactive) |
| COCCCN1C(=O)c2cccc3c(C(=O)c4ccccc4)ccc(c23)C1=O | 64.3% (active) |
| CCCS(=O)(=O)N1CCN(C(C)C)CC1 | 87.2% (active) |
| COc1ccccc1C(=O)NCC(c1ccc2c(c1)CCCN2C)N1CCOCC1 (stereo not given) | -1.79% (inactive) |
| COc1cccc(C2C(C(=O)OC(C)C)=C(C)NC3=C2C(=O)CC(c2ccc(Cl)cc2)C3)c1OC (stereo not given) | -2.22% (inactive) |
| CCCC(C(=O)O)N1C(=O)/C(=C/C=C/c2ccco2)SC1=S (stereo not given) | 63.6% (active) |
| CC(C)C(=O)Nc1ccc(CN2CCOCC2)cc1 | 1.55% (inactive) |
| COc1cc(CN2CCN(Cc3ccc(C)cc3)CC2)c([N+](=O)[O-])cc1OC | 80.6% (active) |
| CO[C@@H](C1CCCCC1)[C@@H](C)[C@H](OCc1cccc(Br)c1)[C@@H](C)CO | -6.84% (inactive) |
| COc1ccccc1-n1cnnc1SCC(=O)Nc1sc2c(c1C#N)CCCC2 | -6.73% (inactive) |
| CCc1ccc(OCCCCn2ccnc2)cc1 | 62.2% (active) |
| O=C(Cc1cccs1)N/N=C\C=C\c1ccco1 | 64.5% (active) |
| O=S(=O)(c1ccc(F)cc1)N1CCN(CCCc2ccccc2)CC1 | 43.8% (inactive) |
| CCc1ccccc1NC(=O)c1ccc(F)c(S(=O)(=O)NCc2ccc3c(c2)OCO3)c1 | 10.2% (inactive) |
| O=C(Cc1cccc(Cl)c1)NCc1ccccc1 | -1.38% (inactive) |
| C=CCNC(=O)C(=O)Nc1cc(C)ccc1OC | 12.4% (inactive) |
| COc1ccc(/C=N/N2CCN(C)CC2)cc1OCc1ccccc1 | 21.7% (inactive) |
| COC(=O)C(C)CN1CCN(Cc2ccc3c(c2)OCO3)CC1 (stereo not given) | 78.9% (active) |
| O=[N+]([O-])c1cnc(N2CCN(Cc3ccccc3)CC2)c([N+](=O)[O-])c1 | -6.34% (inactive) |
| CCCCNC(=O)c1ccc(-n2nnc3ccccc3c2=O)cc1 | 5.61% (inactive) |
| COc1cccc(CN2CCN(Cc3ccc(SC)cc3)CC2)c1OC | 41% (inactive) |
| COCCn1nnnc1C(C)N(CCCO)Cc1cc2cc(C)ccc2[nH]c1=O (stereo not given) | -3.49% (inactive) |
| COc1ccc(COCC(O)CNCC(C)(C)CN(C)C)cc1OC (stereo not given) | 69.4% (active) |
| CCCS(=O)(=O)N1CCc2ccc(NC(=O)/C=C/c3ccco3)cc2C1 | 14.1% (inactive) |

| SMILES | inhibition |
| --- | --- |
| COc1ccc(-c2nc(N)c3[nH]cnc3n2)cc1 | -0.37% (inactive) |
| COc1ccc(NC(=O)NN2CCN(C)CC2)c(OC)c1 | -3.56% (inactive) |
| CCNc1nc(NC(C)C)nc(OCCOC(C)=O)n1 | -3.21% (inactive) |
| c1cc2c(cc1CNc1nc(Nc3ccc(N4CCOCC4)cc3)c3ncn(C4CCCCC4)c3n1)OCO2 | 53.1% (active) |
| OCCN1CCN(CC(O)COCCOc2ccc(Cl)cc2)CC1 (stereo not given) | -9.2% (inactive) |
| Cn1ccnc1SCc1cc(=O)c(OC(=O)c2ccccc2I)co1 | -3.29% (inactive) |
| COCCn1nnnc1C(c1cccnc1)N1CCN(c2ccccc2OC)CC1 (stereo not given) | -7.29% (inactive) |
| OCC1CCN(C2CCCN(Cc3cccc(-c4ccco4)c3)C2)CC1 (stereo not given) | 3.07% (inactive) |
| O=C(CCc1ccc2c(c1)OCO2)N1CCC(c2[nH]ncc2-c2ccccc2)CC1 | -0.09% (inactive) |
| CCOc1ccc(Nc2n[nH]c(C)c2[N+](=O)[O-])cc1 | -3.22% (inactive) |
| CCCn1c(=O)c(C(=O)NCc2ccc(Cl)cc2)c(O)c2ccccc21 | 13.8% (inactive) |
| CCOC(=O)C1CCN(Cc2ccccc2F)CC1 | 26.1% (inactive) |
| Cc1csc(-c2cnc3ccc(NCCc4cccnc4)nn23)c1 | -21.5% (inactive) |
| COC(=O)Cn1cc(-c2ccc([N+](=O)[O-])cc2)nc1SCC(=O)NC(C)(C)C | -1.03% (inactive) |
| Clc1cc(Cl)c(OCCOc2ccccc2)c(/C=N/n2cnnc2)c1 | -17.6% (inactive) |
| COc1ccc(Cl)cc1-c1nc(SCC(=O)Nc2ccc([N+](=O)[O-])cc2C#N)n[nH]1 | 5.04% (inactive) |
| CC(=O)Nc1cccc(NC(=O)Cn2cnc3c(nnn3Cc3ccccc3F)c2=O)c1 | 11.8% (inactive) |
| O=C1NC(=S)N(c2ccccc2)C(=O)/C1=C/c1ccc(N2CCCC2)o1 | 1.33% (inactive) |
| CC(C)C(=O)NC(NC(=S)Nc1ccccc1C(=O)O)C(Cl)(Cl)Cl (stereo not given) | 9.89% (inactive) |
| COc1ccc(C(=O)Nc2nc(C)c(C)s2)c(OC)c1 | 20.7% (inactive) |
| c1ccc(CCc2nnc3n2CCN(Cc2cccnc2)CC3)cc1 | 4.85% (inactive) |
| Cc1cc(OCCN2CCOCC2)nc(N2CCOCC2)n1 | 5.58% (inactive) |
| OC1(Cc2ccccc2)CCN(Cc2ccncc2)CC1 | 1.54% (inactive) |
| COc1ccc(CNCC2CN(CC(C)C)CCO2)cc1 (stereo not given) | 54.3% (active) |
| c1ccc(Oc2cccc(OCCCCn3cncn3)c2)cc1 | 73.8% (active) |

Reference: PubChem BioAssay AID1259374 (The Scripps Research Institute Molecular Screening Center, 2018)
